PubChem BioAssay AID2551 (National Center for Advancing Translational Sciences (NCATS), 2010)
The whole screen tested about 310,000 compounds, of which about 17,000 (5.5%) were called active. A call without a number means that no potency is given here. Roughly 11% stayed inconclusive and do not appear here. Calls follow the shape of the dose curve; as a rule, active = well fitted inhibition curve with a large enough effect; inconclusive = small, poorly fitted or top-dose-only effect, or effect the other way; inactive = no such curve, though single readings can be large or run the other way. The full list was thinned out, with actives kept by preference.

What follows are compounds tested against Nuclear receptor ROR-gamma (Mus musculus) (UniProt P51450) (assay: qHTS for inhibitors of ROR gamma transcriptional activity). Conditions: Drosophila S2 Gal4-RORgamma UAS-luciferase reporter, 20 h; series mostly up to 53.6 µM.
Outline: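 In this cell-based reporter format, copper sulfate (700 uM final) drives Gal4–ROR gamma fusion expression from a metallothionein promoter in Drosophila Schneider cells; compounds preincubated 1 hr, reporter read after 20 hr at ambient temperature.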
Also: nearly all actives have a fitted effect of over 60% in size.
Potency is read from the fitted curve at half-maximal effect.

Sequence of Nuclear receptor ROR-gamma (Mus musculus) (P51450 whole entry, looked up, the tested form may be a part): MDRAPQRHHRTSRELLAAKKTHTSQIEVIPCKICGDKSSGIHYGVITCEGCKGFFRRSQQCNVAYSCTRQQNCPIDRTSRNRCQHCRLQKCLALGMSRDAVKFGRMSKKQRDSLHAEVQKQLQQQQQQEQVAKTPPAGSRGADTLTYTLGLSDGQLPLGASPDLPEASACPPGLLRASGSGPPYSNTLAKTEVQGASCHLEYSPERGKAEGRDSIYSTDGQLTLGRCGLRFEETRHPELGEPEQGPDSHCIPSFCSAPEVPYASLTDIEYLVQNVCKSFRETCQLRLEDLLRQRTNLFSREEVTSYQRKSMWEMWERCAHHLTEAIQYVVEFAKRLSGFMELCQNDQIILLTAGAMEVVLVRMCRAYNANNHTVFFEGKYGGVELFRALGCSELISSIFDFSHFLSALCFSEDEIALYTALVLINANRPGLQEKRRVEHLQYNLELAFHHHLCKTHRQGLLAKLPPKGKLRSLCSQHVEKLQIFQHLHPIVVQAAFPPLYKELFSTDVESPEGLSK

Compound | Potency
O=S(=O)(c1ccccc1)c1nc(Cc2ccccc2)oc1N1CCOCC1 | inactive
CCN(CCn1cccn1)Cc1cn[nH]c1-c1ccc(OC)cc1F | inactive
COc1ccc(C(C(=O)NC2CCCC2)N(CCCO)C(=O)Cn2nnc(-c3ccc(C)o3)n2)cc1 (stereo not given) | inactive
CC(C)CC(=O)Nc1ccc(Cc2ccncc2)cc1 | inactive
COc1ccccc1OCc1nnc(SCC(N)=O)n1-c1ccccc1 | inactive
Cc1cc(=O)oc2c1ccc1ccccc12 | inactive
COC(=O)c1ccc(C(=O)Nc2cc(Cl)ccc2Cl)cc1NC(=O)c1ccccc1C | 11200 nM (active)
CCN(CC)S(=O)(=O)c1ccc(C(=O)N2CCN(C3=NS(=O)(=O)c4ccccc43)CC2)cc1 | inactive
COc1ccc(C(=O)NCC(=O)N/N=C/c2cccnc2)cc1 | inactive
CC(C)(C)Nc1c(N)c(=O)oc2ccccc12 | inactive
Clc1cccc(CN2COc3c(cc(Cl)c4cccnc34)C2)c1 | 562 nM (active)
O=C(NC1CCCC1)C(=O)c1c[nH]c2ccccc12 | inactive
COc1ccc(-n2c(=S)[nH]c3sc4c(c3c2=O)CCc2ccccc2-4)cc1 | 447 nM (active)
CCN(CC(=O)N1CCCC1)S(=O)(=O)c1ccc(F)cc1 | inactive
CC(=O)Nc1ccc(-c2csc(NC(=O)Nc3ccccc3)n2)cc1 | inactive
N#Cc1cccc(CS(=O)(=O)c2nnnn2-c2cc(C(F)(F)F)cc(C(F)(F)F)c2)c1 | inactive
Cc1csc(=NC(=O)c2ccccc2)n1CCO | inactive
COc1cc(OC)c(OC)cc1CN1CCN(C(=O)c2cccc3ccccc23)CC1 | inactive
O=C(NNC(=O)C(O)c1ccccc1)NC1CCCCC1 (stereo not given) | inactive
COC(=O)CNC(=O)c1ccc(OC2CCN(C(=O)C3CC3)CC2)cc1 | inactive
O=C(O)c1ccc2c(c1)C(=O)N(NC(=O)c1ccc(O)cc1)C2=O | 11200 nM (active)
Cc1ccc2c(c1)c1ncn(Cc3ccc(F)cc3)c(=O)c1n2C | inactive

Compound | Potency
O=C(N/N=C/c1cccc2cccnc12)[C@H]1C[C@@H]1c1ccccc1 | 3550 nM (active)
Cc1nn2c(NCCN(C)C)c3c(nc2c1-c1ccccc1)CCC3 | 141 nM (active)
O=C(NC(=S)Nc1ccc(Cl)cc1Cl)C1CC1 | 5010 nM (active)
O=C(CCC(=O)c1cccs1)NC1CCCCCC1 | inactive
COc1cccc(OCc2nnc3n2N=C(c2ccccc2)C(CC(=O)O)S3)c1 (stereo not given) | inactive
CC(=O)c1nc2ccccc2n1Cc1ccccc1 | inactive
CC(=O)N1CCc2cc(S(=O)(=O)NC3CCCCC3)ccc21 | inactive
CCOc1ccc(/C=N/Nc2nncc(-c3ccccc3)n2)cc1OC | inactive
O=C(CNC(=O)c1ccc(Br)o1)Nc1ccccc1 | inactive
COc1cc2ccccc2cc1C(=O)N(CCN(C)C)c1nc2c(F)cccc2s1 | inactive
COc1ccc2cc(S(=O)(=O)Nc3ccccn3)ccc2c1 | inactive
CCOC(=O)N1CCN(C(=S)Nc2ccc(C)cc2C)CC1 | inactive
COc1cccc(NC(=O)C(C)Oc2ccccc2)c1 (stereo not given) | inactive
CCc1nc2nc(C)c(NS(=O)(=O)c3ccc4c(c3)CCCC4)c(=O)n2[nH]1 | inactive
Cc1nc2ccc(NC(=S)N3CCC(C)CC3)cc2nc1C | inactive
CCC(C)C(NC(=O)C1CCC(=O)N1C(=O)OCc1ccccc1)C(=O)NC(C(=O)N1CCCC1C(N)=O)C(C)CC (stereo not given) | inactive
Cc1ccc(N(CC(=O)NCC2CCCO2)C(=O)CNS(=O)(=O)c2ccc(Cl)cc2)cc1 (stereo not given) | inactive
CN(CCc1ccccn1)C(=O)c1ccc(OC2CCN(Cc3ccccn3)CC2)cc1 | inactive
COc1cc(N2C(=O)CSC2=S)cc(OC)c1OC | inactive
O=C(NCc1ccccn1)Nc1ccc(F)cc1 | inactive
Cc1ccc2oc(C(=O)N3CCN(C)C[C@@H]3C(C)C)c(C)c2c1 | inactive
CCOC(=O)c1c(C)[nH]c(C)c1S(=O)(=O)NCCCc1ccco1 | inactive

Compound | Potency
Cc1ccc(CNC(=O)Cn2cnc(S(=O)(=O)N3CCCCC3)c2)o1 | inactive
CC(=O)c1cc(CN2CCC(n3nccc3NC(=O)c3ccccc3Cl)CC2)cs1 | inactive
Cc1cc(C)c([N+](=O)[O-])cc1-c1ccc(/C=N/NC(=O)c2nonc2N)o1 | 11200 nM (active)
CS(=O)(=O)C1=NN2C(=N)/C(=C\c3ccc(OCCOc4ccccc4)cc3)C(=O)N=C2S1 | inactive
O=C(CCc1ccccc1)NNC(=O)c1ccc(Br)cc1 | inactive
CC1CCN(C(=S)NC(=O)c2ccccc2Br)CC1 | 562 nM (active)
CCc1ccc(NC(=O)CN2C(=O)COc3ccc(S(=O)(=O)N4CCCC4)cc32)cc1 | inactive
Cc1ccc(S(=O)(=O)Nc2nc(C)cc(N/N=C/c3ccc(O)cc3)n2)cc1 | inactive
Cc1ccc(C(=O)N(CC(=O)NC2CCCC2)c2ccc(F)cc2)s1 | inactive
Cc1ccc(-c2c3c(=O)n(C)c(=O)n(C)c3cn2-c2ccccc2O)cc1 | inactive
CCOC(=O)N1CCN(C(=O)c2ccc3c(=O)n(CCc4ccc(OC)c(OC)c4)c(=O)[nH]c3c2)CC1 | inactive
O=c1oc2ccccc2cc1-c1cn(-c2ccccc2)c(=S)[nH]1 | 1260 nM (active)
CC(=O)N1CCSc2ccc(S(=O)(=O)N3CCC(C)CC3)cc21 | inactive
O=C1CN(C(=O)c2cc(F)cc(F)c2)c2ccccc2N1 | inactive
COc1cc(NC(=O)CN2C(=O)NC(C)(c3ccc(OC(F)F)cc3)C2=O)cc(OC)c1OC (stereo not given) | inactive
CSc1ccccc1NC(=O)Cc1ccc(Br)cc1 | inactive
Cc1cccc(C(=O)c2cccc(C)c2)c1 | inactive
COc1cccc(CNC(=O)CCN2C(=S)NC(C)(C)CC2C)c1 (stereo not given) | inactive
O=C1NC(c2cccc(Cl)c2)Nc2ccccc21 (stereo not given) | inactive
COc1ccc(-c2c(C#Cc3ccccc3)c3ccccc3n2C)cc1 | inactive
Cc1ccc(-c2nc(CSCC(=O)NC3CCN(Cc4ccccc4)CC3)c(C)o2)cc1 | inactive
